# Assay results taken from PubChem BioAssay AID720650 (Broad Institute, 2013).
# A number with no mark means an inactive call. Active and inactive are the calls of the source. No rule for the calls is given here.
# Experiment: Biochemical counterscreen for C difficile toxins, absence of UDPG, inhibitor dose response (AID 720650)
# Conditions: series mostly up to 19.5 µM; activity change, negative = inhibition: at the top concentration
Compound,"activity change, negative = inhibition [%]",AC50
COc1cc2ccccc2cc1C(=O)N/N=C/c1cccs1,-4.51,
Oc1ccc2c(ccc3[nH]cnc32)c1,,20.8 µM (active)
COCC(=O)N1CC[C@@H]2[C@H]1c1cc(-c3ccc(OC)cc3)ccc1N(C)[C@H]2CO,,10.2 µM (active)
O=C(C[C@@H]1C[C@@H]2c3cc(NC(=O)c4ccc5c(c4)OCO5)ccc3O[C@@H]2[C@@H](CO)O1)NCc1cccc(F)c1,-11.8,
Oc1cc(O)cc(/C=C/c2ccc(O)c(O)c2)c1,0.027,
CN1C=CC(=CC=C2C=CC(=O)C=C2)C=C1,,7.43 µM (active)
CCCCn1c(=S)[nH]c2c(=O)n(C)c(=O)n(C)c21,,14.9 µM (active)
COc1ccccc1-n1c(CCC(=O)O)ccc1-c1ccccc1,-1.98,
O=c1[nH]c(/C=C\c2ccc(O)cc2)nc(O)c1[N+](=O)[O-],,12.2 µM (active)
O=C1Nc2ccc(Br)cc2C1Cc1ccccc1F (centres undefined),,7.69 µM (active)
C/C(=N\NC(N)=S)c1ccc2c(c1)OCCO2,-8.65,
CCN(CCN(C)C)C(=O)C1CCN(S(=O)(=O)c2c(C)noc2/C=C/c2ccccc2F)CC1,-11.6,
COCC(=O)N1CC[C@@H]2[C@H]1c1cc(-c3ccccc3)ccc1N(C)[C@H]2CO,,6.54 µM (active)
Oc1ccc(/C=N/Nc2ncnc3nc[nH]c23)cc1,18,
CNC(=O)N(O)C1N(/N=C/c2ccc(SC)cc2)C(=S)SC1(C)C (centres undefined),,> 39 µM
CCNC(=O)C[C@H]1CC[C@@H]2[C@@H](COc3ccc(NC(=O)c4cccc(OC)c4)cc3C(=O)N2C)O1,,> 39 µM
Cc1ccc(C(=O)Nc2scc(-c3ccccc3)c2C(=O)O)cc1,,9.56 µM (active)
CNC(=O)C1CCN(S(=O)(=O)c2c(C)noc2/C=C/c2ccc(C)cc2)CC1,-2.85,
CC[C@H](C)[C@@H]1NC(=O)c2cc([N+](=O)[O-])cc(I)c2NCC[C@@H](C(N)=O)NC(=O)[C@H](CCCN=C(N)N)NC1=O,1.27,
CN1CCN(/N=C/c2c[nH]c3ccccc23)CC1,,> 39 µM

Compound,"activity change, negative = inhibition [%]",AC50
CC(=O)Nc1ccc(OC(=O)Oc2ccc(NC(C)=O)cc2)cc1,,> 39 µM
C[C@H]1CN([C@@H](C)CO)S(=O)(=O)c2ccc(-c3ccncc3)cc2O[C@H]1CN(C)Cc1ccc(Oc2ccccc2)cc1,-6.4,
COc1cc(-c2noc(C)c2C#CC2(O)CCCCC2)cc(OC)c1OC,-10.8,
O=C(COc1ccc2ccc(=O)oc2c1)NCCN1CCOCC1,-11.5,
O=C(O)c1ccc2c(c1)N(Cc1cccc(F)c1)C(=O)CS2,-24.5,
Oc1ccc(/C=N/Nc2nc(N3CCCC3)nc(N3CCCC3)n2)cc1O,-1.92,
CNc1cncc(-c2ccc(O)cc2)n1,,11.7 µM (active)
COc1ccc(-c2ccc3c(c2)[C@H]2[C@H](CCN2C(=O)CN2CCOCC2)[C@@H](CO)N3)cc1,,11 µM (active)
Cc1cc(C)c(NS(=O)(=O)c2cccc3cccnc23)c(C)c1,-8.44,
COc1ccc(C2=NS(=O)(=O)N(C)C(C(=O)N3CCN(C)CC3)=C2)cc1,-7.42,
CCOC(=O)c1ccc(-n2c(CCC(=O)O)ccc2-c2ccc(F)cc2)cc1,10.7,
O=S(=O)(c1ccccc1)N1CCN(Cc2nnc(-c3ccccc3)o2)CC1,-4.82,
CCn1c(C)nc2cc(C(=O)N/N=C/c3ccc(O)cc3)ccc21,,15.1 µM (active)
COc1cccc(C(CNc2ccc(S(=O)(=O)N3CCN(C)CC3)cc2[N+](=O)[O-])N(C)C)c1 (centres undefined),12.2,
COc1ccc(C)cc1NC(=O)C(OC(=O)C1=NNC(=O)CC1)c1ccccc1 (centres undefined),1.41,
CN(c1ccccc1)S(=O)(=O)c1cccc(C(=O)NCCc2ccc(O)c(O)c2)c1,1.79,
O=[N+]([O-])c1ccc(/C=C/c2ccc3ccccc3n2)cc1,-8.36,
Cc1ccc(S(=O)(=O)Oc2cccc(/C=N/n3cnnc3)c2)cc1,,> 39 µM
O=C(CN1C(=O)CCC1=O)NNc1ccc2ccccc2c1,,< 0.16 µM (active)
